According to the supplement of paper PMC9950053:
Where a name gives a salt, the structure may show the parent alone.

test system: Danio rerio larvae (5 dpf); test: habituation (activity change first vs second 5 min of 1-s interval sound, period 17) minus DMSO control (percentage points); higher = larger habituation measure than DMSO larvae; settings: 10 µM; exposure time: 3 h pre-incubation + 3 h imaging
Experimental: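 Wild-type 5 dpf zebrafish larvae (n=48 per drug, 96-well plates, 28.5 °C) were exposed to Tocris FDA-approved library compounds at 10 µM (0.1% DMSO) for 3 h before and 3 h during imaging. Images were taken every 6 s during visual (moving coloured lines) and acoustic stimuli, and larvae were tracked with the DeepLabCut-based Z-LaP Tracker. Each behavioural measure is the treated-group mean minus the DMSO vehicle control mean (n=844), in percentage points. This mapping covers compounds with 4-character plate codes.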

| Compound | habituation |
| --- | --- |
| Cc1nnc(C(C)C)n1C1C[C@H]2CC[C@@H](C1)N2CC[C@H](NC(=O)C1CCC(F)(F)CC1)c1ccccc1 (stereo in doubt) [Maraviroc] | 3.31 |
| Cc1ccccc1C(=O)Nc1ccc(C(=O)N2CCCC(O)c3cc(Cl)ccc32)c(C)c1 (stereo not given) [Tolvaptan] | 2.26 |
| O=C(NCC1CCCCN1)c1cc(OCC(F)(F)F)ccc1OCC(F)(F)F (stereo not given) [Flecainide acetate] | 0.225 |
| OC(CNCC(O)C1CCc2cc(F)ccc2O1)C1CCc2cc(F)ccc2O1 (stereo not given) [Nebivolol hydrochloride] | -10.1 |
| OCCN(CCO)c1nc(N2CCCCC2)c2nc(N(CCO)CCO)nc(N3CCCCC3)c2n1 [Dipyridamole] | 5.96 |
| Cc1cccc(CN2CCN(C(c3ccccc3)c3ccc(Cl)cc3)CC2)c1 (stereo not given) [Meclizine dihydrochloride] | -12.4 |
| CCC(C)(C)C(=O)O[C@H]1C[C@@H](C)C=C2C=C[C@H](C)[C@H](CC[C@@H]3C[C@@H](O)CC(=O)O3)[C@H]21 [Simvastatin] | -1.02 |
| COc1cc(Nc2c(C#N)cnc3cc(OCCCN4CCN(C)CC4)c(OC)cc23)c(Cl)cc1Cl [Bosutinib] | 1.4 |
| CC(C)(C)NC(=O)[C@@H]1C[C@@H]2CCCC[C@@H]2CN1C[C@@H](O)[C@H](Cc1ccccc1)NC(=O)[C@H](CC(N)=O)NC(=O)c1ccc2ccccc2n1 [Saquinavir mesylate] | -0.527 |
| C[C@]12CCC(=O)C=C1CC[C@@H]1[C@@H]2[C@@H](O)C[C@@]2(C)[C@H]1CC[C@]2(O)C(=O)CO [Hydrocortisone] | 4.44 |
| CN1CC2c3ccccc3Oc3ccc(Cl)cc3C2C1 (stereo not given) [Asenapine maleate] | -12.6 |
| COC(c1ccccc1)(c1ccccc1)[C@H](Oc1nc(C)cc(C)n1)C(=O)O [Ambrisentan] | 4.59 |
| CC[C@H](C)C(=O)O[C@H]1C[C@@H](C)C=C2C=C[C@H](C)[C@H](CC[C@@H]3C[C@@H](O)CC(=O)O3)[C@H]21 [Lovastatin] | -2.11 |
| CCOc1nc2cccc(C(=O)O)c2n1Cc1ccc(-c2ccccc2-c2noc(=O)[nH]2)cc1 [Azilsartan] | 8.15 |
| Cc1ccsc1C(=CCCN1CCC[C@@H](C(=O)O)C1)c1sccc1C [Tiagabine hydrochloride] | 6.37 |
| CC(C)[C@H]1CC[C@H](C(=O)N[C@H](Cc2ccccc2)C(=O)O)CC1 [Nateglinide] | -2.04 |
| Cc1c(-c2ccc(O)cc2)n(Cc2ccc(OCCN3CCCCCC3)cc2)c2ccc(O)cc12 [Bazedoxifene acetate] | 0.95 |
| Cc1ccc(NC(=O)c2ccc(CN3CCN(C)CC3)cc2)cc1Nc1nccc(-c2cccnc2)n1 [Imatinib mesylate] | 1.88 |
| Cn1cnc([N+](=O)[O-])c1Sc1ncnc2[nH]cnc12 [Azathioprine] | -3.52 |
| CC(=O)NC[C@H]1CN(c2ccc(N3CCOCC3)c(F)c2)C(=O)O1 [Linezolid] | -3.73 |

| Compound | habituation |
| --- | --- |
| Cc1cn([C@H]2C=C[C@@H](CO)O2)c(=O)[nH]c1=O [Stavudine] | -0.444 |
| COc1c(C)c2c(c(O)c1C/C=C(\C)CCC(=O)O)C(=O)OC2 [Mycophenolic acid] | 1.82 |
| CN1CC[C@@H](NC(=O)Nc2ccc(C#N)cc2)C[C@@H]1c1nc2ccccc2[nH]1 | -0.504 |
| CO[C@H]1/C=C/O[C@@]2(C)Oc3c(C)c(O)c4c(O)c(c5c(nc6cc(C)ccn65)c4c3C2=O)NC(=O)/C(C)=C\C=C\[C@H](C)[C@H](O)[C@@H](C)[C@@H](O)[C@@H](C)[C@H](OC(C)=O)[C@@H]1C [Rifaximin] | -3.24 |
| COc1ccc(C[C@@H](C)NC[C@H](O)c2ccc(O)c(NC=O)c2)cc1 [Arformoterol tartrate] | -3.57 |
| CCc1ccc(CCOc2ccc(CC3SC(=O)NC3=O)cc2)nc1 (stereo not given) [Pioglitazone hydrochloride] | 0.765 |
| C=CC(=O)N1CCC[C@@H](n2nc(-c3ccc(Oc4ccccc4)cc3)c3c(N)ncnc32)C1 [Ibrutinib] | -7.32 |
| N[C@@H]1[C@H]2CN(c3nc4c(cc3F)c(=O)c(C(=O)O)cn4-c3ccc(F)cc3F)C[C@@H]12 [Trovafloxacin mesylate] | -4.07 |
| CN1CCN2c3ncccc3Cc3ccccc3C2C1 (stereo not given) [Mirtazapine] | -1.26 |
| CC(=O)S[C@@H]1CC2=CC(=O)CC[C@]2(C)[C@H]2CC[C@@]3(C)[C@@H](CC[C@@]34CCC(=O)O4)[C@H]12 [Spironolactone] | 2.5 |
| C=C1[C@H](CO)[C@@H](O)C[C@@H]1n1cnc2c(=O)[nH]c(N)nc21 [Entecavir] | 1.2 |
| CCCCCOC(=O)Nc1nc(=O)n([C@@H]2O[C@H](C)[C@@H](O)[C@H]2O)cc1F [Capecitabine] | -3.27 |
| CCN(CC)CCNC(=O)c1c(C)[nH]c(/C=C2\C(=O)Nc3ccc(F)cc32)c1C [Sunitinib malate] | 5.06 |
| CN(C)CC/C=C1/c2ccccc2COc2ccc(CC(=O)O)cc21 [Olopatadine hydrochloride] | -0.266 |
| COc1cc2nc(N3CCN(C(=O)C4COc5ccccc5O4)CC3)nc(N)c2cc1OC (stereo not given) [Doxazosin mesylate] | 0.55 |
| NC(=O)c1ncn([C@@H]2O[C@H](CO)[C@@H](O)[C@H]2O)n1 [Ribavirin] | 0.859 |
| CCOC(=O)C1=C(C)NC(C)=C(C(=O)OC)C1c1cccc(Cl)c1Cl (stereo not given) [Felodipine] | -11.4 |
| CC#C[C@]1(O)CC[C@H]2[C@@H]3CCC4=CC(=O)CCC4=C3[C@@H](c3ccc(N(C)C)cc3)C[C@@]21C [Mifepristone] | -3.13 |
| COc1cc2nc(N3CCN(C(=O)c4ccco4)CC3)nc(N)c2cc1OC [Prazosin hydrochloride] | 0.443 |
| C#C[C@]1(O)CC[C@H]2[C@@H]3CCC4=CC(=O)CC[C@@H]4[C@H]3CC[C@@]21CC [Levonorgestrel] | -7.5 |
